Results as given in the supplement of paper PMC9925115.
Structures can show the parent of a compound that is named as a salt. ± gives the uncertainty stated by the source.

Legend:
FLX1 = assay: cell viability z-score within plate (CellTiter-Glo), mean of 3 biological replicates; higher = higher viability relative to plate (less growth inhibition); conditions: 2 µM; time (hr): 120
Procedure: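 FLX1 fibrolamellar carcinoma cells (DNAJB1-PRKACA fusion), 600 cells/well in 384-well plates, treated with a Selleck kinase inhibitor library (L1200) at 2 uM for 5 days (120 hr); viability by CellTiter-Glo. A z-score was computed within each plate and averaged over three biological replicates.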

[1] = system: FLX1 + dox-induced PRKAR1A G325D; assay: difference in log2 fold change of viability vs plate median (dox-induced PRKAR1A G325D minus uninduced); higher = compound less effective when PKA is inhibited; conditions: concentration: not stated (2 or 5 uM); 5 days
Procedure: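 For each plate a log2 fold change vs the plate median was derived, and the values without dox were subtracted from those with dox, averaged over three biological replicates.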

| SMILES | cell viability z-score within plate (FLX1) | difference in log2 fold change of viability [1] |
| --- | --- | --- |
| CO[C@H]1C[C@@H]2CC[C@@H](C)[C@@](O)(O2)C(=O)C(=O)N2CCCC[C@H]2C(=O)O[C@H]([C@H](C)C[C@@H]2CC[C@@H](OC(=O)C(C)(CO)CO)[C@H](OC)C2)CC(=O)[C@H](C)/C=C(\C)[C@@H](O)[C@@H](OC)C(=O)[C@H](C)C[C@H](C)/C=C/C=C/C=C/1C | -0.0698 ± 1.1 | 0.457 |
| Cn1cnc2c(F)c(Nc3ccc(Br)cc3Cl)c(C(=O)NOCCO)cc21 [Selumetinib (AZD6244)] | -0.403 ± 0.49 | -1.05 |
| C=CC(=O)Nc1cccc(Nc2nc(Nc3ccc(NC4CN(CCF)C4)cc3OC)ncc2C(F)(F)F)c1 | -0.00318 ± 1.3 | -0.839 |
| CCn1c(=O)c(-c2ccc(-c3cncs3)cc2Cl)cc2cnc(Nc3ccc(N4CCN(C)CC4)cc3)nc21 | 0.491 ± 0.12 | -0.943 |
| CN(C)Cc1cccc(N/C(=C2\C(=O)Nc3cc(C(N)=O)ccc32)c2ccccc2)c1 | -0.208 ± 0.31 | -0.409 |
| O=c1c(-c2ccc(O)cc2)coc2cc(O)cc(O)c12 [Genistein] | -0.148 ± 0.52 | 0.126 |
| CC(C)NC[C@@H](C(=O)N1CCN(c2ncnc3c2[C@H](C)C[C@H]3O)CC1)c1ccc(Cl)cc1 [Ipatasertib (GDC-0068)] | 1.05 ± 0.14 | 0.54 |
| Cc1ccc(NC(=O)c2cccc(C(C)(C)C#N)c2)cc1Nc1ccc2ncn(C)c(=O)c2c1 | -1.84 ± 0.14 | 0.173 |
| CNCc1ccc(-c2cc(-c3nc(-c4ccc(S(=O)(=O)C(C)C)cc4)cnc3N)on2)cc1 | 0.59 ± 0.39 | -0.00074 |
| CNC(=O)c1ccc(C)c(-n2c(C)cc(OCc3ccc(F)cc3F)c(Br)c2=O)c1 | 0.325 ± 0.62 | 0.455 |
| CCc1cccc(CC)c1NC(=O)N1Cc2[nH]nc(NC(=O)c3ccc(N4CCN(C)CC4)cc3)c2C1 | -0.62 ± 0.28 | 0.41 |
| Cn1cc(-c2ccc3ncc(Cc4ccc5ncccc5c4)n3n2)cn1 | 0.137 ± 0.93 | -0.0241 |
| Cc1cc(Nc2nc(N[C@@H](C)c3ccc(F)cc3)c(C#N)cc2F)n[nH]1 | 0.513 ± 0.61 | -0.0432 |
| N#CC1(c2ccc(NC(=O)c3cccnc3NCc3ccncc3)cc2)CCCC1 [Apatinib] | 0.121 ± 0.33 | 0.497 |
| Cc1cc(Nc2cc(N3CCN(C)CC3)nc(/C=C/c3ccccc3)n2)n[nH]1 | 0.628 ± 0.19 | -0.0361 |
| CCn1c(-c2nonc2N)nc2c(C#CC(C)(C)O)ncc(OC[C@H]3CCCNC3)c21 | -1.24 ± 0.86 | 0.00672 |
| CC[C@H](Nc1ncnc2[nH]cnc12)c1nc2cccc(F)c2c(=O)n1-c1ccccc1 [Idelalisib (CAL-101, GS-1101)] | 0.166 ± 0.22 | 0.00653 |
| COc1cc2c(c(OC)c1OC)-c1c(cc3c(c1OC)OCO3)CC(C)C(C)C2 (configuration not stated) [Schisandrin B (Sch B)] | 0.407 ± 0.2 | 0.277 |
| Cc1ncc(-c2ccnc(Nc3ccc(S(C)(=O)=O)cc3)n2)n1C(C)C | 0.322 ± 0.54 | 0.632 |
| C[C@H](NC(=O)/C(C#N)=C/c1cccc(Br)n1)c1ccccc1 | 0.427 ± 0.59 | -0.381 |
| C[S+]([O-])c1ccc(-c2nc(-c3ccc(F)cc3)c(-c3ccncc3)[nH]2)cc1 (configuration not stated) | -1.58 ± 1.1 | -0.00802 |
| O=C(NOCC1CC1)c1ccc(F)c(F)c1Nc1ccc(I)cc1Cl | 0.606 ± 0.25 | 0.453 |
| CCOC(=O)c1cnc2ccc(-c3cncc(NS(=O)(=O)c4ccccc4)c3)cn12 | 0.507 ± 0.62 | 0.663 |
| CCCS(=O)(=O)Nc1ccc(F)c(C(=O)c2c[nH]c3ncc(-c4ccc(Cl)cc4)cc23)c1F [Vemurafenib (PLX4032, RG7204)] | -3.08 ± 1.3 | 0.336 |

| SMILES | cell viability z-score within plate (FLX1) | difference in log2 fold change of viability [1] |
| --- | --- | --- |
| O=S(=O)(c1cccc2cnccc12)N1CCCNCC1 [Fasudil (HA-1077) HCl] | 0.511 ± 0.42 | -0.15 |
| Cc1ccc(NC(=O)c2ccc(CN3CCN(C)CC3)cc2)cc1Nc1nc(-c2cccnc2)cs1 [Masitinib (AB1010)] | -1.52 ± 1.2 | 0.682 |
| Cc1ccc(F)c(NC(=O)Nc2ccc(-c3cccc4[nH]nc(N)c34)cc2)c1 [Linifanib (ABT-869)] | 0.077 ± 0.57 | 0.386 |
| O=C(NOCC(O)CO)c1cc(Br)c(F)c(F)c1Nc1ccc(I)cc1F (configuration not stated) | 0.628 ± 0.22 | -1.06 |
| CCS(=O)(=O)Nc1ccc2c(c1)/C(=C(/Nc1ccc(CN3CCCCC3)cc1)c1ccccc1)C(=O)N2 [Hesperadin] | -2.01 ± 0.23 | -0.105 |
| Cc1nc(Nc2ncc(C(=O)Nc3c(C)cccc3Cl)s2)cc(N2CCN(CCO)CC2)n1 [Dasatinib] | -1.19 ± 0.2 | 0.18 |
| CN1CCN(S(=O)(=O)c2ccc(-c3cnc(N)c(C(=O)Nc4cccnc4)n3)cc2)CC1 | 0.448 ± 0.3 | -0.529 |
| CC(=O)Nc1cccc(-n2c(=O)n(C3CC3)c(=O)c3c(Nc4ccc(I)cc4F)n(C)c(=O)c(C)c32)c1 | 0.929 ± 0.43 | -0.368 |
| CCN1/C(=C/C(C)=O)Sc2ccc(OC)cc21 | -1.85 ± 0.92 | -0.074 |
| COCCOc1ccc2c(c1)ncn2-c1ccc2cccc(N3CCC(N)CC3)c2n1 | 0.546 ± 0.4 | -0.262 |
| Nc1nccc(Oc2ccc(NC(=O)c3c[nH]cc(-c4ccc(F)cc4)c3=O)cc2F)c1Cl | -0.37 ± 0.32 | -0.00105 |
| Cc1cn(-c2cc(NC(=O)c3ccc(C)c(Nc4nccc(-c5cccnc5)n4)c3)cc(C(F)(F)F)c2)cn1 [Nilotinib (AMN-107)] | 0.322 ± 0.59 | 0.157 |
| NC(=O)c1ncn([C@@H]2O[C@H](CO)[C@@H](O)[C@H]2O)c1N [AICAR (Acadesine)] | 0.371 ± 0.82 | -0.0733 |
| Cc1nc(NC(=O)N2CCC[C@H]2C(N)=O)sc1-c1ccnc(C(C)(C)C(F)(F)F)c1 [Alpelisib (BYL719)] | 0.524 ± 0.28 | 0.385 |
| N=C(N)NC(=N)NCCc1ccccc1 [Phenformin HCl] | 1.08 ± 0.3 | -0.0569 |
| Cc1c(F)cc(C(=O)NC2CC2)cc1-c1ccc(C(=O)NCC(C)(C)C)cn1 | -0.342 ± 0.51 | -0.0149 |
| COc1cc(Nc2ncc(F)c(Nc3ccc4c(n3)NC(=O)C(C)(C)O4)n2)cc(OC)c1OC [R406 (free base)] | 0.533 ± 0.55 | -0.334 |
| CC(C)CCN1c2nc(Nc3cc(F)c(O)c(F)c3)ncc2N(C)C(=O)C1C (configuration not stated) | -0.812 ± 0.59 | -0.074 |
| Cc1ccc(Nc2nccc(N(C)c3ccc4c(C)n(C)nc4c3)n2)cc1S(N)(=O)=O [Pazopanib] | -0.34 ± 0.86 | 0.0453 |
| N#Cc1ccc2[nH]c(O)c(-c3ccc(CN4CCOCC4)cn3)c2c1 | 0.226 ± 0.62 | 0.199 |
| Oc1c2ccccc2c2c3c(cccc13)N=N2 | 0.48 ± 0.65 | 0.149 |
| COc1ccc(-c2ccc3c(N4CCOC[C@@H]4C)nc(N4CCOC[C@@H]4C)nc3n2)cc1CO | 0.926 ± 0.45 | 1.55 |
| O=C(NOC[C@H](O)CO)c1ccc(F)c(F)c1Nc1ccc(I)cc1F | -1.16 ± 0.84 | -1.04 |
| O=C1c2ccc(Nc3ccc(F)cc3F)cc2CCc2ccc(OC[C@H](O)CO)cc21 [Skepinone-L] | -1.21 ± 0.79 | 0.71 |

| SMILES | cell viability z-score within plate (FLX1) | difference in log2 fold change of viability [1] |
| --- | --- | --- |
| CCOc1cc2ncc(C#N)c(Nc3ccc(F)c(Cl)c3)c2cc1NC(=O)/C=C/CN(C)C [Pelitinib (EKB-569)] | -1.38 ± 0.64 | 0.0327 |
| NC(=O)Nc1cc(-c2cccc(F)c2)sc1C(=O)N[C@H]1CCCNC1 | 0.408 ± 0.47 | -0.12 |
| CNc1nc(Nc2cn(C(C)(C)C#N)nc2C)ncc1C(F)(F)F | 0.707 ± 0.76 | 0.145 |
| Cc1cc(Nc2cc(CN3CCOCC3)c3nc(C)c(Cc4ccc(Cl)cc4F)n3n2)n[nH]1 | 0.049 ± 0.54 | -1.14 |
| COc1ccc(F)c(F)c1C(=O)c1cnc(NC2CCN(S(C)(=O)=O)CC2)nc1N | 0.272 ± 0.44 | 0.247 |
| CNC(=O)c1cccc(-c2ccc3c(N4CCOC[C@@H]4C)nc(N4CCOC[C@@H]4C)nc3n2)c1 [Vistusertib (AZD2014)] | -0.936 ± 1.4 | 0.675 |
| N#CC(=C(/N)Sc1ccccc1N)/C(C#N)=C(\N)Sc1ccccc1N | -1.01 ± 0.4 | 0.518 |
| COc1ccc(S(=O)(=O)N(C(C)=O)c2ccccc2/C=C/c2cc[n+]([O-])cc2)cc1 | 0.21 ± 0.36 | 0.0942 |
| CC1(C)CNc2cc(NC(=O)c3cccnc3NCc3ccncc3)ccc21 [Motesanib Diphosphate (AMG-706)] | 0.0691 ± 0.21 | 0.326 |
| Cn1sc(=O)n(Cc2ccccc2)c1=O | 1.12 ± 0.94 | 0.221 |
| C=CCc1ccc(O)c(-c2ccc(O)c(CC=C)c2)c1 [Honokiol] | 0.237 ± 0.16 | -1.37 |
| Cn1c(=O)c(F)c(Nc2ccc(I)cc2F)c2c(=O)n(C[C@@H](O)CO)cnc21 | 1.04 ± 0.62 | -1.3 |
| C=CC(=O)Nc1cc(Nc2nccc(-c3cn(C)c4ccccc34)n2)c(OC)cc1N(C)CCN(C)C [Osimertinib (AZD9291)] | -0.225 ± 0.34 | -0.173 |
| Cc1cc(Nc2nc(N[C@@H](C)c3ncc(F)cn3)ncc2Cl)[nH]n1 | -0.166 ± 0.46 | -1.58 |
| COc1cc2ncnc(Nc3ccc(F)c(Cl)c3)c2cc1NC(=O)/C=C/CN1CCCCC1 | 0.26 ± 0.81 | -0.0217 |
| NC(=O)Nc1sc(-c2ccc(F)cc2)cc1C(N)=O | -0.156 ± 0.51 | -0.89 |
| O=C(NCCCNc1nc(Nc2cccc(NC(=O)N3CCCC3)c2)ncc1I)c1cccs1 | -0.658 ± 0.97 | 0.621 |
| CN1CCN(c2nc(C3=C(c4c[nH]c5ccccc45)C(=O)NC3=O)c3ccccc3n2)CC1 [Sotrastaurin] | 0.764 ± 0.47 | -0.157 |
| CC[C@@H]1C(=O)N(C)c2cnc(Nc3ccc(C(=O)N[C@H]4CC[C@H](N5CCN(CC6CC6)CC5)CC4)cc3OC)nc2N1C(C)C [Volasertib (BI 6727)] | -0.186 ± 0.53 | -0.0557 |
| O=c1c(O)c(-c2ccc(O)c(O)c2)oc2cc(O)cc(O)c12 [Quercetin] | 1.1 ± 0.51 | -0.0725 |
| Cn1ncc(Cl)c1-c1cc(C(=O)N[C@H](CN)Cc2ccc(F)c(F)c2)oc1Cl | -0.657 ± 0.15 | -0.0579 |
| COc1cccc2cc(-c3nc([C@H]4CC[C@H](C(=O)O)CC4)n4ncnc(N)c34)[nH]c12 | 0.362 ± 0.51 | 0.812 |
| O=C(Nc1c[nH]nc1-c1nc2ccc(CN3CCOCC3)cc2[nH]1)NC1CC1 | 0.178 ± 0.39 | 0.115 |
